Assay: qHTS profiling of inhibitors of Plasmodium falciparum (HB3) proliferation (acoustic dispense)
Settings: P. falciparum HB3 in erythrocytes, SYBR Green, 72 h; at 49.8 µM (top of the series) unless noted
Text: Plasmodium falciparum is a virulent malarial parasite that kills 1-2 million people worldwide each year. Transmitted by mosquitoes, the sporozoite form of the parasite enters the blood stream to infect hepatocytes, where they become merozoites that infect red blood cells (erythrocytes). Within erythrocytes, merozoites begin a […] cycle of growth and division, after which the parasite is released to infect new red blood cells. Gametocytes, which form within erythrocytes as well, circulate in the bloodstream and are ingested by the mosquito, thereby completing the life cycle. To profile malarial isolates for differential chemical responses and to identify inhibitors of malarial growth, an assay that measures P. falciparum growth and replication within erythrocytes was employed. This assay uses a DNA binding fluorescent dye (SYBR Green) to detect parasite DNA following cell lysis. Because mature erythrocytes lack DNA, only Plasmodium-derived DNA is detected.
The SYBR Green viability assay was adapted from a method described previously (Plouffe et al., 2008). For screening 3 ul culture medium was dispensed into 1536 well black clear bottom plates (Aurora Biotechnologies) using a Multidrop Combi (Thermo Fisher Scientific Inc.), 23 nL of compounds in DMSO were added by an acoustic dispenser (EDC Biosystems), and 5 ul of erythrocytes infected with P. falciparum (0.3% parasitemia, 2.5% hematocrit final concentration) were added. The plates were incubated at 37 C in a humidified incubator in 5% CO2 for 72 h, and 2 ul lysis buffer (20 mM Tris HCl, 10 mM EDTA, 0.16% saponin, 1.6% triton X, 10X SYBR Green I supplied as 10,000X […] by Invitrogen) was added to each well. The plates were mixed for 25 sec with gentle shaking and incubated overnight at room temperature in the dark. The following morning, fluorescence intensity at 485(14) nm excitation and 535(25) nm emission wavelengths was measured on an EnVision (Perkin Elmer) plate reader. Plate reads were normalized relative to the control inhibitor (0.29 uM artemisinin) and vehicle (DMSO) wells present on each plate and then corrected by an algorithm using vehicle-only control plates at the beginning and end of the compound plate stack.
CC=C(C)C(=O)N[C@@H](c1ccccc1)[C@@H](O)C(=O)O[C@H]1C[C@@]2(O)[C@@H](OC(=O)c3ccccc3)[C@@H]3[C@]4(OC(C)=O)CO[C@@H]4C[C@H](O)[C@@]3(C)C(=O)[C@H](OC(C)=O)C(=C1C)C2(C)C showed an activity (normalised, proliferation) of 2.88%. For CC(=O)N(O)CCCP(=O)(O)O, the activity (normalised, proliferation) was 2.97%. Compound CC(C)(N)CNC(=O)CC1CCC2(CC1)OOC1(O2)C2CC3CC(C2)CC1C3 (stereo unspecified) has an activity (normalised, proliferation) of -0.313%. With CC(=Cc1csc(C)n1)[C@@H]1C[C@H]2O[C@@H]2CCC[C@H](C)[C@@H](O)[C@@H](C)C(=O)C(C)(C)[C@@H](O)CC(=O)O1 the activity (normalised, proliferation) was 10.3%. For CC(=O)Nc1nnc(S(N)(=O)=O)s1, the activity (normalised, proliferation) was 89.5%. For COC(=O)[C@@]1(OC)C[C@@H]2O[C@@]1(C)n1c3ccccc3c3c4c(c5c6ccccc6n2c5c31)C(=O)N(C)C4, the activity (normalised, proliferation) was -0.375% [at 16.5 µM]. In the case of CC1=C(O)C(=O)C=C2C1=CC=C1[C@@]2(C)CC[C@@]2(C)[C@@H]3C[C@](C)(C(=O)O)CC[C@]3(C)CC[C@]12C, the activity (normalised, proliferation) is reported as 7.07%. Work on CN1C(=O)C[C@H](C(=O)N[C@@H](Cc2cnc[nH]2)C(=O)N2CCC[C@@H]2C(N)=O)NC1=O yielded an activity (normalised, proliferation) of 72.5%. Compound C[C@@H]1C[C@@H]([C@H](O)CC2CC(=O)NC(=O)C2)C(=O)[C@@H](C)C1 has an activity (normalised, proliferation) of 0.071%. Compound CC=C1C2C=C(C)CC1(N)c1ccc(=O)[nH]c1C2 (stereo unspecified) has an activity (normalised, proliferation) of 103%. O=C(C[C@@H]1NCCC[C@@H]1O)Cn1cnc2ccccc2c1=O gave an activity (normalised, proliferation) of -0.592%. In the case of CO[C@H]1CCC(O[C@H]2C[C@H]([C@]3(C)CC[C@]4(C[C@H](O)[C@@H](C)[C@@H]([C@@H](C)C=C(C)C(=O)[C@H](C)C[C@H](C)C(=O)O)O4)O3)O[C@]3(O[C@@H]([C@H]4O[C@@](O)(CO)[C@H](C)C[C@H]4C)C[C@H]3C)[C@H]2C)O[C@H]1C (stereo partly specified), the activity (normalised, proliferation) is reported as 120%. Work on O=c1[nH]c2ccc(Cl)cc2c(N[C@@H]2CN3CCC2CC3)c1-c1nc2ccccc2[nH]1 yielded an activity (normalised, proliferation) of -0.29%. C[C@]12O[C@H](C[C@@]1(O)C(=O)O)n1c3ccccc3c3c4c(c5c6ccccc6n2c5c31)CNC4=O gave an activity (normalised, proliferation) of 8.93% [at 4.15 µM]. In the case of COC1=CC(C)=C[C@@H](C)[C@@H](O)[C@@H](C)CC(C)=CC=C[C@H](OC)[C@H]([C@@H](C)[C@@H](O)[C@H](C)[C@@]2(O)C[C@@H](O)[C@H](C)[C@@H](C(C)C)O2)OC1=O, the activity (normalised, proliferation) is reported as 0.863%. C[C@H]1CCCC=CC2C[C@H](O)C[C@@H]2[C@H](O)C=CC(=O)O1 (stereo partly specified) showed an activity (normalised, proliferation) of -0.991%.
